FEN1 inhibitor – blocks human flap endonuclease 1 | Recombinant FEN1 flap cleavage, fluorescence, 15 min | Potency, µM (highest dose often 114 µM), without a hit: at the top dose activity change, negative = inhibition, actives largely listed as inhibitors | 390,000 tested, 0.35% active | AID 588795; note: % is set by controls: 0 for no effect and ±100 for the full control effect; nearly all actives have a fitted effect of over 65% in size
Target sequence (P39748 whole entry, looked up): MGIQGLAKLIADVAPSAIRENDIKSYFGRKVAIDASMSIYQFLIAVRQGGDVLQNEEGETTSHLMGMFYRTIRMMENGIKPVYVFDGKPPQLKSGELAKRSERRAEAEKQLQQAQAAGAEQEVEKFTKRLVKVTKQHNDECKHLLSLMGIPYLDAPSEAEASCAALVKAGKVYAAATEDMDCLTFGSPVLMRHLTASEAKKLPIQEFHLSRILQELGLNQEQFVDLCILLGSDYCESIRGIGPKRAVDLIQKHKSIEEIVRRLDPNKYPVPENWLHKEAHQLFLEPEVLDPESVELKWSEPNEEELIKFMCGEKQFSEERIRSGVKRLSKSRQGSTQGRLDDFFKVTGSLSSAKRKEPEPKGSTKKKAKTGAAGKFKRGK
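Nuclease activity of 10 nM FEN1 was measured after 15 min of room-temperature exposure to titrated compounds, by adding 50 nM flap substrate and reading plates at 0 and 15 min.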
Pol eta inh – DNA polymerase eta (human) inhibition | Q9Y253 | recombinant Pol eta, fluorescent DNA replication assay | Potency, µM (doses to about 114 µM), inactives show at the top dose activity change, negative = inhibition, actives largely listed as inhibitors | 390,000 tested, 1.2% active | AID 588591; note: % is set by controls: 0 for no effect and ±100 for the full control effect
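Pol eta at 10 nM preincubated with compounds 15 min at room temperature; reaction started with fluorescent substrate (50 nM final) and read kinetically at 0 and 10 min.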
POLI inh – DNA polymerase iota (human) inhibition; Q9UNA4; Pol iota fluorescent replication assay, 10 min; Potency, µM (series often up to 115 µM), without a hit: top-dose activity, negative = inhibition, actives largely listed as inhibitors; 390,000 tested, 1% active
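Fluorescent replication assay read twice, at 0 min and 10 min after adding 50 nM (final) substrate. Enzyme (10 nM) and compounds were first incubated 15 min at room temperature; enzyme-free buffer wells were negative controls.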
Pol beta inh – blocks human DNA polymerase beta activity. AID 485314. Pol beta primer extension/strand displacement, fluorescence kinetic. P06746. 340,000 tested, 1.3% active. Potency, µM (series often up to 114 µM), for inactives: at the top dose activity change, negative = inhibition, most hits filed as inhibitors; note: % is set by controls: 0 for no effect and ±100 for the full control effect
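Preincubation: enzyme (10 nM) with compound, 15 min, RT. Reaction: substrate added to 50 nM final. Reads: 0 and 10 min. Analysis: normalized, Hill fit.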
POLK inh – inhibitors of human DNA polymerase kappa; purified Pol kappa, fluorescent DNA synthesis assay, 10 min; Potency, µM (titrated, usually from 107 µM), inactives show top-dose activity, negative = inhibition, hits mostly inhibitors; 400,000 tested, 0.53% active; AID 588579; note: % is set by controls: 0 for no effect and ±100 for the full control effect
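50 nM final substrate added after 15 min RT preincubation of 10 nM Pol kappa with compound; fluorescence read at 0 and 10 min.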
WRN inhibitor – blocks human WRN helicase. Q14191. WRN helicase unwinding, fluorescent forked duplex, kinetic. Potency, µM (series often up to 114 µM), for the others: at the highest dose activity change, negative = inhibition, actives largely listed as inhibitors. 360,000 tested, 0.46% active. AID 651768; note: % is set by controls: 0 for no effect and ±100 for the full control effect; nearly all actives have a fitted effect of over 55% in size
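Screening of the MLSMR collection measured strand separation of a quenched forked DNA duplex (100 nM) by 20 nM WRN with 2 mM ATP, all final. Compounds were preincubated with enzyme 15 min at room temperature.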
Numbers without * were called inactive; ? = inconclusive; nt = not tested or not shown; ! = not confirmed by another sample; [ ] = dose if it differs, or a comment. Compounds with a hit are over-represented: about 2.4% of the library has one in this group of screens. Calls come from the whole dose curve; as a rule, active = well fitted curve in the direction sought with a large enough effect; inconclusive = small, poorly fitted or top-dose-only effect, or another doubt; inactive = no such curve, though single readings can be large; an effect the other way counts as inactive or inconclusive. Potency is the fitted concentration of half-maximal effect.

SMILES	FEN1 inhibitor	Pol eta inh	POLI inh	Pol beta inh	POLK inh	WRN inhibitor
NC1=NC(=O)C(=Cc2ccccc2)S1	-0.1%	-6.8%	-18.1%	nt	-11.9%	-12.0%
NC(=O)[C@@H]1CC2(CC(c3cccc(NC(=O)[C@H]4CCC(=O)N4)c3)=NO2)CN1C(=O)c1ccc(Cl)cc1 (some centres undefined)	-7.5%	-14.1%	-16.9%	-15.8%	-2.0%	10.7%
Cc1ccc(Cn2c(C)c(CNCC(C)c3ccccc3)c(C(=O)O)c2C)cc1 (centres undefined)	-9.3%	-19.3%	18.3%	24.4%	-9.0%	nt
O=C(/C(=N/N=C/c1ccc(O)c(O)c1O)c1ccccc1)c1ccccc1	?	?	17.8µM*	3.55µM*	-31.5%	-31.1%
CCOC(=O)c1cc(S(=O)(=O)N2CCN(c3cc(C)ccc3C)CC2)[nH]n1	7.4%	3.7%	-18.2%	3.2%	-11.3%[60.1 µM]	nt
O=c1cc(-c2ccc(Cl)c(Cl)c2)[nH][nH]1	-4.7%	-11.1%	-9.7%	5.7%	-7.5%	-1.5%
O=C(OCc1cc(=O)n2nc(C3CCCCC3)sc2n1)c1ccccc1Cl	-3.9%	-14.3%	-5.0%	-0.8%	-21.1%	nt
O=C1c2c(O)cc(O)cc2OC(c2ccc(O)c(O)c2)C1O (centres undefined)	nt	5.62µM*	3.98µM*	1.89µM*	5.97µM*	nt
O=C(Nc1ccccc1Cl)c1ccc2nccnc2c1	-16.9%	?	?	36.1%	?	-2.3%[11.6 µM]
CC(C)OC(=O)C1Cc2ccccc2CN1S(=O)(=O)c1cccs1 (centres undefined)	5.5%	?	?	31.6µM*	-30.6%	-2.0%[11.6 µM]
O=C(Nc1ccc(S(=O)(=O)N2CCOCC2)cc1)c1nn(-c2ccc(F)cc2)ccc1=O	24.7%	-11.7%	43.0%	5.9%	15.6%	2.4%
Cc1c(NC(=O)C(C)OC(=O)c2c3c(nc4ccccc24)CCC3)c(=O)n(-c2ccccc2)n1C (centres undefined)	-2.9%	50.1µM*	31.6µM*	?	-24.2%	?
Cc1nc2sc(-c3ccccc3)cc2c(=O)n1-n1cccc1	-4.2%	3.9%	-1.6%	-1.9%	-15.2%	-9.4%
O=C(N/N=C/C=C/c1ccco1)c1cnccn1	-5.1%	?	?	-14.2%	-24.0%	-30.0%
O=c1c(=O)n(Cc2ccc(Cl)cc2)ccn1Cc1ccc(F)cc1	14.1%	-7.1%	0.0%	1.8%	-18.7%	nt
O=C(O)COc1ccccc1/C=N/Nc1ccc(S(=O)(=O)Nc2ccc(Cl)cc2)cc1[N+](=O)[O-]	?	28.2µM*	?	?	?	?
Cc1ccc(CNC(=O)c2nnn(CC(=O)Nc3cc(C)ccc3C)c2N)cc1	-2.1%	-11.8%	-5.8%	7.94µM*	-20.7%	nt
Cc1[nH]n(-c2ccccc2)c(=O)c1N=Nc1c(O)cc(S(=O)(=O)N(C)C)c2ccccc12	-20.6%	89.1µM*	30.1%	nt	-9.1%	-4.5%
O=C(c1ccncc1)N1CCC[C@@]2(CCN(Cc3ccccc3)C2)C1	nt	nt	nt	nt	6.9%[60.1 µM]	nt
CCOC(=O)c1ccc2c(c1)C1C=CCC1C(C(=O)O)N2 (centres undefined)	nt	nt	nt	3.98µM*	nt	nt
CCOC(=O)c1ccc(NC(=O)c2ccc(-c3cccc(Cl)c3C)o2)cc1	-17.4%	-18.6%	11.6%	-28.6%	-19.4%	nt
N#Cc1cccc2c1-c1ccccc1/C2=N/NC(N)=S	-8.0%	?	20µM*	0.7%	-9.6%	-15.9%
O=C1C(=Cc2cn(-c3ccccc3)nc2-c2ccc(OCc3ccccc3F)cc2)SC(=S)N1CCS(=O)(=O)O	nt	nt	nt	nt	nt	31.6µM*
CCOc1ccc(C(=O)c2cn(Cc3ccc(Cl)cc3)c3cc(OC)c(OC)cc3c2=O)cc1	9.3%	4.7%	26.2%	1.4%	-3.8%	nt
COc1ccc(Cl)cc1NC(=O)Cn1nnc(C(=O)NCc2ccc3c(c2)OCO3)c1N	-1.5%	-2.1%	7.0%	-16.2%	-24.0%	-6.6%
SMILES	FEN1 inhibitor	Pol eta inh	POLI inh	Pol beta inh	POLK inh	WRN inhibitor
O=C(CSc1nc2c(oc3ccccc32)c(=O)[nH]1)Nc1cccc(Cl)c1	-16.5%	-12.7%	?	70.8µM*	-34.1%	nt
Cc1ccc(NC(=O)CSc2sc3c(O)cc(=O)[nH]c3c2C#N)c(F)c1	-5.2%	56.2µM*	?	-19.9%	-21.0%	-11.2%[11.6 µM]
N#Cc1c(Nc2ccccc2)sc(C(=O)c2ccccc2)c1N	-6.2%	-8.9%	4.5%	-1.0%	-21.2%	-10.0%
COc1cc(/C=C2\SC(=S)N(NC(=O)c3cccnc3)C2=O)ccc1O	-32.4%	?	15.8µM*	?	?	50.1µM*
Cc1ccc(S(=O)(=O)NCC(=O)N(CC(=O)NCC2CCCO2)Cc2ccco2)cc1 (centres undefined)	15.5%	-11.9%	20.9%	12.6µM*	-7.7%	-2.7%[57.1 µM]
O=C1CC(=Nc2ccc([N+](=O)[O-])cc2)NN1c1c(Cl)cc(Cl)cc1Cl	nt	79.4µM*	nt	nt	nt	3.5%
Cc1ccc(C(=O)Nc2ccc(C(=O)N/N=C/c3cccnc3)cc2)cc1	-5.2%	-5.4%	79.4µM*	?	-12.9%	-13.8%[11.6 µM]
Nc1nc2c(s1)COc1ccccc1-2	-3.4%	-6.7%	48.4%	-1.6%	14.6%	5.6%
Cc1ccc(NC(=O)COC(=O)c2ccccc2OCC(=O)Nc2ccc(Br)cc2)c(Br)c1	4.1%	nt	12.4%	nt	12.2%	nt
c1ccc(-c2oc3ncnc(NCCCN4CCOCC4)c3c2-c2ccccc2)cc1	-18.6%	2.2%	12.0%	0.7%	-7.4%	-1.0%
CCCCN(C)C(=O)c1ccc2c(c1)N(Cc1ccc(F)cc1)C(=O)c1ccccc1S2(=O)=O	-3.8%	nt	9.8%	-2.6%	-20.7%	nt
COc1ccc(-c2cn3c(n2)sc2cc(C(=O)NCc4cccs4)ccc23)cc1	-1.7%	-9.0%	28.6%	9.4%	0.7%	nt
Cn1c(=O)c2c(n3c4ccccc4nc13)NC(=O)CC2c1cccc(F)c1 (centres undefined)	-4.0%	-0.3%	-19.3%	-15.6%	0.1%[60.1 µM]	nt
COc1ccccc1OCC(=O)Nc1sc2c(c1C(N)=O)CCC2	-11.9%	?	?	nt	?	-11.5%[11.6 µM]
c1ccc2c(c1)OCC(c1nn3c(Cn4nnc5ccccc54)nnc3s1)O2 (centres undefined)	-2.7%	?	50.1µM*	?	?	-33.0%[57.1 µM]
Cc1ccc(S(=O)(=O)/N=C2\C=C(Nc3cccc(C(=O)O)c3)C(=O)c3ccccc32)c(C)c1	70.8µM*	22.4µM*	5.01µM*	?	-16.6%	?
Cc1ccc2nc(Cn3cc(C(F)(F)F)ccc3=O)cc(=O)n2c1	-1.5%	-10.6%	62.7%	0.0%	-17.1%	1.8%[57.1 µM]
COc1ccc(OC)c(NC(=O)c2c(NCc3ccc(C)o3)sc3c2CCCCC3)c1	?	-20.8%	28.2µM*	-5.0%	-0.2%[60.1 µM]	nt
O=C(Cc1cccs1)Nc1nnc(-c2ccncc2)s1	-11.2%	-21.0%	63.1µM*	?	-11.9%	-14.6%[57.1 µM]

Source: PubChem BioAssay (National Center for Advancing Translational Sciences (NCATS))
